The entries come from a sample that favours hits as a whole.
ClpP mod – qHTS Assay for Activators of ClpP. ATP-dependent Clp protease proteolytic subunit (Bacillus subtilis (strain 168)), P80244. purified B. subtilis ClpP, FRET peptide cleavage, 20 min. Potency, µM (series often up to 57.5 µM). hit rate 1.9% among 340,000; active = well fitted falling curve with a large enough effect; inconclusive = small, poorly fitted or top-dose-only effect; inactive = no such curve, though single readings can be large or run the other way; note: the source files actives as falling curves though it sought activators and does not explain the sign; nearly all actives have a fitted effect of over 65% in size
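Purified B. subtilis ClpP, 10 microg/mL final in Tris/HCl pH8 with KCl, BSA, glycerol and Tween-20, cleaved an Abz/nitrotyrosine-quenched decapeptide. Fluorescence (ex 320, em 430) was read at 0 and 20 min at room temperature. Delta was normalized to 5.8 microM ADEP and DMSO/no-enzyme controls.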
Rango-impB inh – prevents formation of the Rango-importin beta complex. Q14974. Rango CFP/YFP FRET sensor + importin beta, 45 min. AID 540263. Potency, µM (titrated, usually from 92.2 µM). hit rate 0.031% among 340,000; calls by dose curve; note: nearly all actives have a fitted effect of over 15% in size
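FRET biosensor (snurportin 1 IBB flanked by EYFP and cerulean), 50 nM, with compound 5 min, then 0.125 microM importin beta in PBS, 1 mM DTT, 0.02% Tween-20, 0.1% BSA. CFP/YFP ratio read after 45 min at room temperature; pre-read flags interference.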
Rango release inh – prevents RanGTP from dissociating the Rango-importin beta complex; Biochemical FRET Rango-importin beta, RanGTP-induced dissociation; Potency, µM (doses to about 46.1 µM); hit rate 0.071% among 340,000; calls by dose curve; note: nearly all actives have a fitted effect of over 45% in size
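FRET read at 45 min, room temperature: inhibitors block the CFP/YFP signal rise when RanGTP (0.6 uM Ran, 2 mM GTP, 0.2 uM RCC1) frees Rango (0.1 uM) from importin beta (0.25 uM). Pre-read after 5 min compound exposure flags interference.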
MBNL1 CUG block – blocks human MBNL1 binding to CUG repeat RNA; hit rate 0.036% among 280,000; Q9NR56; TR-FRET MBNL1-His/biotin-(CUG)12 binding, 665/545 ratio; Potency, µM (series often up to 57.5 µM), hits mostly inhibitors; AID 2675; active = well fitted inhibition curve with a large enough effect in the signal ratio, with a control signal flat, not every such curve was filed as active; inconclusive = small, poorly fitted or top-dose-only effect, or effect the other way, or a change in a side signal; inactive = no such curve, though single readings can be large or run the other way; the % refers to the signal ratio
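MBNL1-His + Biotin-(CUG)12, cpd titration 92 nM–58 uM; Tb anti-His Ab 0.055 ng/ul, SA-XL665 5 nM (final); 60 min RT; ratiometric 665/545 nm, Ex 340 nm; normalized to buffer and full-complex controls.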
CBFb RUNX1 block – inhibitors of human CBF-beta and RUNX1 interaction; AID 1477; AlphaScreen CBFb-His/RUNX1-biotin binding, biochemical; Potency, µM (highest dose often 59.8 µM), actives largely listed as inhibitors; 230,000 tested, under 10 active; Q01196+Q13951
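CBF-beta (His) and RUNX1 (biotin), 30 nM each; 20 min preassociation; + compound, 15 min; + beads 50 ng each (Ni, streptavidin), 90 min; RT; AlphaScreen read.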
ClpP validation – validation of B. subtilis ClpP protease hits (inhibitors); shares compounds with ClpP mod; purified B. subtilis ClpP, FRET-FV substrate cleavage, 20 min; Potency, µM (series often up to 57.5 µM), actives largely listed as inhibitors; hit rate 40% among 470; AID 743245; note: nearly all actives have a fitted effect of over 70% in size
Of the large screens only hits and unclear results are named; the others gave an inactive call (follow-up assays come after a bar, where shown). Unless noted, calls come from the whole dose curve; as a rule, active = well fitted curve in the direction sought with a large enough effect; inconclusive = small, poorly fitted or top-dose-only effect, or another doubt; inactive = no such curve, though single readings can be large; an effect the other way counts as inactive or inconclusive.

O=C(Nc1ccc2nc(SCC(=O)N3CCc4ccccc43)sc2c1)c1ccc(F)cc1	none (no result: Rango-impB inh, Rango release inh, MBNL1 CUG block, CBFb RUNX1 block) | ClpP validation 24µM
COc1ccc(N(Cc2cc(=O)[nH]c3ccccc23)C(=O)CCl)cc1	none (no result: ClpP mod, CBFb RUNX1 block)
Cc1cc(N2CCN(C)CC2)n2cc(-c3ccc(F)cc3)nc2n1	ClpP mod 7.1µM | ClpP validation 27µM
Cc1cccc(C(C)C)c1NC(=O)c1ccc2c(c1)CCN2S(C)(=O)=O	none (no result: Rango-impB inh, Rango release inh, MBNL1 CUG block, CBFb RUNX1 block)
O=C(NCCSc1c(-c2ccccc2)[nH]c2ccccc12)c1cc2ccccc2oc1=O	none | ClpP validation inactive
CCC(C)c1ccc2oc(-c3ccc(NC(=O)c4ncn[nH]4)cc3)nc2c1 (stereo unspecified)	ClpP mod 10µM, CBFb RUNX1 block inconclusive | ClpP validation 22µM
O=C(NC1CC(=O)N(c2cccc(F)c2)C1)c1ccc(Br)o1 (stereo unspecified)	none (no result: Rango-impB inh, Rango release inh, MBNL1 CUG block, CBFb RUNX1 block)
COc1ccc(C(=O)Nc2nnc(S(=O)(=O)N(C)c3ccc(C)cc3)s2)cc1	none (no result: Rango-impB inh, Rango release inh, MBNL1 CUG block, CBFb RUNX1 block)
Cc1ccc2oc(-c3ccc(NC(=O)CC(C)C)cc3)nc2c1	ClpP mod 8.9µM | ClpP validation inconclusive
COc1ccc(Cn2ccc3nc(C)c(C(=O)NCc4ccc(SC)cc4)cc3c2=O)cc1	none (no result: Rango-impB inh, Rango release inh, MBNL1 CUG block, CBFb RUNX1 block) | ClpP validation 24µM
Clc1cc2nc3ccccn3c2cc1Cl	ClpP mod 8.9µM | ClpP validation 19µM
COc1ccccc1C(=O)NC(CCSC)C(=O)NNC(=O)c1ccccc1O (stereo unspecified)	ClpP mod inconclusive (no result: MBNL1 CUG block, CBFb RUNX1 block)
Nc1nc(N2CCN(C(=O)c3ccco3)CC2)nc2ccccc12	ClpP mod 4.5µM | ClpP validation 27µM
COc1ccc2oc(=O)c(C(=O)Oc3ccc(NC(C)=O)cc3)cc2c1	Rango-impB inh inconclusive, Rango release inh inconclusive, MBNL1 CUG block inconclusive | ClpP validation inactive
CCOc1cc(C(=O)Nc2ccc(-c3nc4cc(C)ccc4o3)cc2)cc(OCC)c1OCC	ClpP mod 3.2µM (no result: Rango-impB inh, Rango release inh, MBNL1 CUG block, CBFb RUNX1 block) | ClpP validation 31µM
CCc1cc(N2CCOCC2)cc2c1[nH]c1ccccc12	ClpP mod 10µM | ClpP validation 17µM
Cc1ccn2c(Nc3ccc(C(C)C)cc3)c(-c3ccsc3)nc2c1	ClpP mod 4µM (no result: Rango-impB inh, Rango release inh, MBNL1 CUG block, CBFb RUNX1 block) | ClpP validation inactive
NNC(=O)c1cc2c(ccc3ccccc32)o1	Rango-impB inh inconclusive, Rango release inh inconclusive (no result: ClpP mod)
CCOc1ccc(S(=O)(=O)N(CC(=O)Nc2cccnc2)c2ccccc2)cc1	none (no result: Rango-impB inh, Rango release inh, MBNL1 CUG block, CBFb RUNX1 block)
COc1ccc2[nH]c(=O)c(CN(c3ccc(C)c(C)c3)S(C)(=O)=O)cc2c1	none (no result: ClpP mod)
CC1(C)C2CCC1(C)C(NC(=O)COC(=O)c1ccc(S(C)(=O)=O)c([N+](=O)[O-])c1)C2 (stereo unspecified)	none (no result: Rango-impB inh, Rango release inh, MBNL1 CUG block, CBFb RUNX1 block)
O=c1oc2ccccc2cc1-c1nc(-c2cccc(Cl)c2)cs1	ClpP mod 4.5µM (no result: Rango-impB inh, Rango release inh, MBNL1 CUG block, CBFb RUNX1 block) | ClpP validation inconclusive
COc1cccc(-c2ccc(C#N)c(OC(=O)c3ccc(Cl)cc3)n2)c1	MBNL1 CUG block inconclusive
O=S(=O)(c1ccccc1)N1CCC2(CC1)OCCN2S(=O)(=O)c1cccs1	none (no result: MBNL1 CUG block, CBFb RUNX1 block) | ClpP validation inactive
CCCOc1ccc(C(=O)Nc2ccc3oc(-c4ccc(N(C)C)cc4)nc3c2)cc1	ClpP mod 1.3µM (no result: Rango-impB inh, Rango release inh, MBNL1 CUG block, CBFb RUNX1 block) | ClpP validation inactive
O=c1c(S(=O)(=O)c2cccc(Cl)c2)cn(Cc2ccccc2)c2cc(N3CCOCC3)c(F)cc12	none (no result: Rango-impB inh, Rango release inh, MBNL1 CUG block, CBFb RUNX1 block)
CC(C)N1CCOC1c1ccccc1 (stereo unspecified)	ClpP mod 7.9µM (no result: MBNL1 CUG block, CBFb RUNX1 block) | ClpP validation inactive
CCCCCCCCCC[n+]1ccc(/C=C/c2c[nH]c3ccccc23)c2ccccc21	none (no result: Rango-impB inh, Rango release inh, MBNL1 CUG block, CBFb RUNX1 block)
Cc1ccc2oc(-c3ccc(NC(=O)c4ccc5c(c4)OCO5)cc3)nc2c1	ClpP mod 3.2µM | ClpP validation 12µM
CN(C)S(=O)(=O)c1ccc(C(=O)Nc2nc(-c3cc4ccccc4o3)cs2)cc1	none | ClpP validation inactive
Cc1c(C(=O)N2CCC(C)CC2)c(S(=O)(=O)N2CCN(c3cccc(Cl)c3)CC2)c(C)n1C	none (no result: Rango-impB inh, Rango release inh, MBNL1 CUG block, CBFb RUNX1 block)
CCOc1ccccc1CNC(=O)c1cc2c(=O)n(Cc3cccnc3)ccc2nc1C	ClpP mod 6.3µM (no result: Rango-impB inh, Rango release inh, MBNL1 CUG block, CBFb RUNX1 block) | ClpP validation inactive
COc1cccc(NC(=O)c2cc3c(=O)n(C)c4ccccc4c3n2C)c1	none (no result: Rango-impB inh, Rango release inh, MBNL1 CUG block, CBFb RUNX1 block) | ClpP validation 22µM
